This passage reports Potency and outcome results from PubChem BioAssay (Tox21).

Structures are written as SMILES. Results filed as inconclusive are left out. A number with no mark means an inactive call. Calls of active or inactive are those of the source. Unless noted, the call rests on the fitted dose curve; in most records, active means well fitted curve in the direction sought with a large enough effect in the repeat runs; inconclusive means weak or mixed curves; inactive means no such curve, though single readings can be large; an effect the other way counts as inactive or inconclusive.

The nature of assay [1]: qHTS assay to identify small molecule agonists of the peroxisome proliferator-activated receptor delta (PPARd) signaling pathway - cell viability counter screen (AID 743211). Further: nearly all actives have a fitted effect of over 55% in size. A digest of the protocol:
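PPARd-bla HEK293H cells (3000/well) were pre-incubated 5 h at 37 C, then exposed to compound for 17 h at 37 C. After 2 h with LiveBLAzer substrate, CellTiter-Glo was added to the same wells; luminescence read after 30 min at room temperature.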

Assay [2] is described as follows: qHTS assay to identify small molecule antagonists of the peroxisome proliferator-activated receptor delta (PPARd) signaling pathway - cell viability counter screen (AID 743213). Further: nearly all actives have a fitted effect of over 50% in size. A digest of the protocol:
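CellTiter-Glo was added to PPARd-bla HEK293H wells following 17 h compound treatment in the presence of 300 nM L165041. Luminescence was recorded after 30 min at room temperature.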

A short description of assay [3]: qHTS assay to identify small molecule agonists of the farnesoid-X-receptor (FXR) signaling pathway - cell viability counter screen (AID 743218). Further: nearly all actives have a fitted effect of over 45% in size. In short, it runs like this:
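Viability counter screen in the same wells: CellTiter-Glo luminescence, 30 min room-temperature incubation, measured after the beta-lactamase read. Cells were GeneBLAzer FXR-UAS-bla HEK 293T, compound-treated 16 h at 37C.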

A short description of assay [4]: qHTS assay to identify small molecule antagonists of the farnesoid-X-receptor (FXR) signaling pathway - cell viability counter screen (AID 743221; active means well fitted cell-killing curve with a large enough effect in the repeat runs, not every such curve was filed as active; further: nearly all actives have a fitted effect of over 50% in size). In short, it runs like this:
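GeneBLAzer FXR-UAS-bla HEK 293T cells, compound plus chenodeoxycholic acid (50 uM final), 16 h at 37 C. CellTiter-Glo added to the same wells after the beta-lactamase read; luminescence read after 30 min at room temperature as viability.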

Assay [5] can be described thus: qHTS assay to identify small molecule agonists of the vitamin D receptor (VDR) signaling pathway - cell viability counter screen (AID 743224). Further: series mostly up to about 63 µM; nearly all actives have a fitted effect of over 50% in size. In short, it runs like this:
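Counter screen run in the same wells as the VDR-bla reporter assay: CellTiter-Glo luminescence, 30 min at room temperature, after 16 h compound treatment at 37C of cells pre-plated for 4 h.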

Assay [6] can be described thus: qHTS assay to identify small molecule antagonists of the vitamin D receptor (VDR) signaling pathway - cell viability counter screen (AID 743225). Further: nearly all actives have a fitted effect of over 50% in size. A digest of the protocol: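 VDR-UAS-bla HEK 293T cells were plated and incubated 4 h at 37C, then dosed with compound plus 3 nM (final) 1-alpha,25-dihydroxyvitamin D3 for 16 h. After the 2 h beta-lactamase read, viability in the same wells was read as CellTiter-Glo luminescence after 30 min at room temperature.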

Assay [7] is described as follows: qHTS assay to identify small molecule agonists of the NFkB signaling pathway (AID 1159509; active means well fitted curve in the direction sought with a large enough effect in the signal ratio in the repeat runs, not every such curve was filed as active; the % refers to the signal ratio; further: series mostly up to about 61 µM). In short, it runs like this: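 Readout: FRET fluorescence, 405 nm excitation, 460/530 nm emission; beta-lactamase expression disrupts FRET. Cells: ME-180 stably carrying NF-kB-driven bla reporter. Compound exposure 5 hr, 37 C, 5% CO2.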
Assay [8] can be described thus: qHTS assay to identify small molecule agonists of the NFkB signaling pathway - cell viability counter screen (AID 1159515; calls by dose curve; further: series mostly up to about 61 µM; nearly all actives have a fitted effect of over 55% in size). A digest of the protocol:
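Read by CellTiter-Glo luminescence (30 min, room temperature) in the wells also used for the beta-lactamase FRET read. ME-180 NFkB-bla cells at 2,000 per well were plated overnight, then exposed to compound for 5 hr at 37 C.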

A short description of assay [9]: qHTS assay to identify small molecule agonists of the endoplasmic reticulum stress response signaling pathway (AID 1159516; active means well fitted activation curve with a large enough effect in the signal ratio in the repeat runs, not every such curve was filed as active; the % refers to the signal ratio). A digest of the protocol: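 Ratiometric FRET readout (405 nm excitation; 460 and 530 nm emission) of a beta-lactamase gene driven by the ER stress response element, after 2 hr substrate loading. HeLa ESRE-bla cells were seeded overnight and treated with compounds for only 5 hr at 37 C.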

Assay [10] is described as follows: qHTS assay to identify small molecule antagonists of the retinoid-related orphan receptor gamma (ROR-gamma) signaling pathway - cell viability counter screen (AID 1159520). Further: nearly all actives have a fitted effect of over 50% in size. In short, it runs like this:
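Tet-on ROR gamma CHO cells were given compounds for 2 hr, then doxycycline hyclate at 1 uM final, and incubated 16 hr at 37 C. Viability was measured as ATP content by CellTiter-Glo luminescence.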

In assay [11] the target is Nuclear receptor ROR-gamma (Homo sapiens) (UniProt P51449). In words: qHTS assay to identify small molecule antagonists of the retinoid-related orphan receptor gamma (ROR-gamma) signaling pathway (AID 1159521). A digest of the protocol: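 Tet-on ROR-gamma CHO cells with ROR response element-luciferase reporter; compounds added 2 hr before 1 uM doxycycline induction, then 16 hr at 37 C. Antagonism scored as decreased ONE-Glo luminescence.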

Assay [12] can be described thus: qHTS assay to identify small molecule agonists of the AP-1 signaling pathway - cell viability counter screen (AID 1159525; calls by dose curve; further: nearly all actives have a fitted effect of over 55% in size). A digest of the protocol:
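Same-well cytotoxicity counter screen of the Tox21 10K library in ME-180 cells. The readout is ATP-dependent luminescence after 5 h compound treatment. Data are normalised to DMSO and tetra n-octyl ammonium bromide controls.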

Assay [13] in a line: qHTS assay to identify small molecule agonists of the AP-1 signaling pathway (AID 1159526; calls by dose curve).
In assay [14] the target is Bile acid receptor (Homo sapiens) (UniProt Q96RI1). Nature of the assay: qHTS assay to identify small molecule agonists of the farnesoid-X-receptor (FXR) signaling pathway (AID 743220; active means well fitted activation curve with a large enough effect in the signal ratio in the repeat runs, not every such curve was filed as active; the % refers to the signal ratio). A digest of the protocol: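 FXR-UAS-bla HEK 293T cells carrying a UAS-driven beta-lactamase reporter were plated for 5 h at 37C/5% CO2, then exposed to DMSO-dissolved Tox21 10K compounds for 16 h at 37C. A LiveBLAzer B/G FRET substrate was loaded for 2 h at room temperature before fluorescence reading.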

For assay [15], the target named is Vitamin D3 receptor (Homo sapiens) (UniProt P11473). Nature of the assay: qHTS assay to identify small molecule antagonists of the vitamin D receptor (VDR) signaling pathway (AID 743223; active means well fitted inhibition curve with a large enough effect in the signal ratio in the repeat runs, not every such curve was filed as active; the % refers to the signal ratio). A digest of the protocol: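 VDR-bla cells were treated with compound plus 3 nM final 1alpha,25-dihydroxyvitamin D3 for 16 h at 37C. Beta-lactamase reporter read by B/G FRET substrate fluorescence after 2 h at room temperature. qHTS format.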

The target of assay [16] is Peroxisome proliferator-activated receptor delta (Homo sapiens) (UniProt Q03181). In words: qHTS assay to identify small molecule agonists of the peroxisome proliferator-activated receptor delta (PPARd) signaling pathway (AID 743212; calls by dose curve). A digest of the protocol:
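Read-out: beta-lactamase FRET fluorescence after 2 h room-temperature incubation with LiveBLAzer B/G substrate. Cells were HEK293H carrying a UAS-bla reporter for PPARd, treated at 37 C with DMSO-dissolved compounds.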

In assay [17] the target is Vitamin D3 receptor (Homo sapiens) (UniProt P11473). In words: qHTS assay to identify small molecule agonists of the vitamin D receptor (VDR) signaling pathway (AID 743222; calls by dose curve). In short, it runs like this:
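Agonist mode, beta-lactamase reporter: fluorescence from LiveBLAzer B/G FRET substrate (2 h, room temperature) read after 16 h compound treatment at 37 C of VDR-bla cells, which were pre-incubated 4 h after seeding.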

A short description of assay [18]: qHTS assay to identify small molecule agonists of the endoplasmic reticulum stress response signaling pathway - cell viability counter screen (AID 1159517; calls by dose curve). A digest of the protocol: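 Steps: seed 1,500 ESRE-bla HeLa cells per well; incubate overnight at 37 C, 5% CO2; add compounds in DMSO for 5 hr; run FRET substrate 2 hr RT; add CellTiter-Glo, wait 30 min, read luminescence.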

For assay [19], the target named is Peroxisome proliferator-activated receptor delta (Homo sapiens) (UniProt Q03181). In words: qHTS assay to identify small molecule antagonists of the peroxisome proliferator-activated receptor delta (PPARd) signaling pathway (AID 743215; active means well fitted inhibition curve with a large enough effect in the signal ratio in the repeat runs, not every such curve was filed as active; the % refers to the signal ratio;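 further: cells stimulated with agonist L165041 at 300 nM final during compound exposure; series mostly up to about 62 µM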). In short, it runs like this:
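Agonist L165041 (300 nM final) added with compound to PPARd-bla HEK293H UAS-bla reporter cells; 17 h incubation at 37 C. Read-out: LiveBLAzer FRET substrate, 2 h at room temperature, fluorescence intensity.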

Assay [20] addresses Bile acid receptor (Homo sapiens) (UniProt Q96RI1). In words: qHTS assay to identify small molecule antagonists of the farnesoid-X-receptor (FXR) signaling pathway (AID 743217; active means well fitted inhibition curve with a large enough effect in the signal ratio in the repeat runs, not every such curve was filed as active; the % refers to the signal ratio; further: potency means the concentration at half of the fitted maximal effect). In short, it runs like this:
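Antagonist mode: chenodeoxycholic acid at 50 uM final stimulates a UAS-driven beta-lactamase reporter in HEK 293T FXR-bla cells during 16 h, 37C compound exposure. Read-out is FRET substrate fluorescence after 2 h at room temperature.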

Peroxisome proliferator-activated receptor delta (Homo sapiens), sequence (Q03181 whole entry, looked up): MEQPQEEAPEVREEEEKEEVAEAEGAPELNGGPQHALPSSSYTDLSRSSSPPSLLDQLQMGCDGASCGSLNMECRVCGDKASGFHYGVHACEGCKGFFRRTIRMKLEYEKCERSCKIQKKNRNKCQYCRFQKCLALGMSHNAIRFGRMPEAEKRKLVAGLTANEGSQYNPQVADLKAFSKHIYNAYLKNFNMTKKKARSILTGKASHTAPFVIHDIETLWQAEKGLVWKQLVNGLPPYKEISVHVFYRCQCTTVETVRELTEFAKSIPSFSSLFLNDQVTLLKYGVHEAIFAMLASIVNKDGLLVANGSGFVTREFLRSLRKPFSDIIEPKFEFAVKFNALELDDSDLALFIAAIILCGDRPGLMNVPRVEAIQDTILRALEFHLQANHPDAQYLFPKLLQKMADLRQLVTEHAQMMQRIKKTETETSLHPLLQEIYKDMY
Vitamin D3 receptor (Homo sapiens), sequence (P11473 whole entry, looked up): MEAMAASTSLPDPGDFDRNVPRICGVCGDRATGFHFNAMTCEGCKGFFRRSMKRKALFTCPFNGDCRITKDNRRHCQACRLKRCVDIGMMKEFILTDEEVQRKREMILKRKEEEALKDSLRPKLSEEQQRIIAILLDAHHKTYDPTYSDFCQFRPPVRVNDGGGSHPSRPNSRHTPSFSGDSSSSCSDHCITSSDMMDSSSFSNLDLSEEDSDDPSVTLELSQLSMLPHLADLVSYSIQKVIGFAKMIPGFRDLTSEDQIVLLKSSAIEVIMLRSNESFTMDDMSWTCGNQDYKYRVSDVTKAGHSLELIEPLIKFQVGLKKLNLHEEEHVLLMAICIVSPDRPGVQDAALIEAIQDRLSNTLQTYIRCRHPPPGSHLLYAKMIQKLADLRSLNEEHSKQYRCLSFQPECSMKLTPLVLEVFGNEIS
Bile acid receptor (Homo sapiens), sequence (Q96RI1 whole entry, looked up): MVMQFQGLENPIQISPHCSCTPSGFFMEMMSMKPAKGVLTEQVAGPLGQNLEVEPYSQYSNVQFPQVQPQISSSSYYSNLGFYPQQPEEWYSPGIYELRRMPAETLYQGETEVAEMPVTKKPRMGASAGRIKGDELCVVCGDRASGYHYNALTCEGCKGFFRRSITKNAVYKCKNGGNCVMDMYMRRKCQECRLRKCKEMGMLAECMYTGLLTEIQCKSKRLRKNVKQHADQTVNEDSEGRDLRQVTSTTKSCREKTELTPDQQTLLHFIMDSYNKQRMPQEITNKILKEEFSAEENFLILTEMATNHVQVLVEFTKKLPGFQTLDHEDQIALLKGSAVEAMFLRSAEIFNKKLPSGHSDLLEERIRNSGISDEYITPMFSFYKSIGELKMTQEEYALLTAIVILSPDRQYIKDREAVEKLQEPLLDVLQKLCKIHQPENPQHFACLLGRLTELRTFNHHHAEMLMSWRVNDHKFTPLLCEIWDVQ

As to `O=C(O)c1cccnc1C(=O)O`, the Potency entry in [1], in assay [2], in assay [3], in assay [4], in [5] and in [6] was “inactive” each time. For the same compound, the Potency entry in [10] and in assay [11] was “inactive” throughout. The compound was classed as inactive in assay [7], in [8], in assay [9], in assay [12] and in assay [13].
On to `COC(=O)c1cc(S(N)(=O)=O)ccc1OC`, for which the Potency result in assay [1], in [2], in [3], in [14], in assay [4] and in assay [5] was “inactive” each time. The Potency result in assay [6], in assay [10] and in assay [11] was “inactive” throughout. Also, the result in [15], in assay [7], in [8], in [9], in [12] and in assay [13] was inactive.
As to `CCCCC/C(=C\c1ccccc1)CO`, the Potency result in assay [1], in [16], in assay [3], in [14], in assay [4] and in assay [11] was “inactive” throughout. Besides, the outcome in assay [17], in assay [15], in assay [7], in assay [8], in [9] and in assay [18] was inactive.
With `CCN(CC)CCNC(=O)c1ccc(NC(C)=O)cc1`, the Potency result in assay [1], in assay [16], in [2], in assay [19], in [20] and in assay [3] was “inactive” each time. Besides, the Potency entry in assay [14], in [4], in [5], in [6], in assay [10] and in [11] was “inactive” each time. In addition, the call in [7], in [8], in assay [9], in assay [12] and in assay [13] was inactive.
With `COc1cc2[nH]c(=O)[nH]c(=O)c2cc1OC`, the Potency result in assay [1], in assay [16], in assay [2], in assay [3], in [4] and in [5] was “inactive” throughout. Also, the Potency entry in [6], in assay [10] and in [11] was “inactive” in each case. Also, the compound was classed as inactive in [17], in assay [15], in [7], in assay [8], in assay [9] and in [12]. The outcome in assay [13] was inactive.
On to `C=CC(C)(C)CC(=O)OC`, for which the Potency result in [1], in assay [16], in assay [2], in assay [3], in assay [14] and in assay [4] was “inactive” each time. Further, the Potency result in assay [5] and in [6] was “inactive” throughout. In addition, the compound was called inactive in assay [15], in [7], in assay [8], in assay [9], in [18] and in assay [12]. Also, in assay [13], the result was inactive.
With `c1cnc2c(n1)CCCC2`, the Potency entry in assay [1], in [16], in [2], in [19], in [3] and in [4] was “inactive” throughout. Moreover, the Potency entry in [5], in assay [6], in assay [10] and in [11] was “inactive” throughout. The outcome in [17], in assay [15], in [7], in [8], in assay [9] and in [12] was inactive. Moreover, in [13], the outcome was inactive.
In the case of `Cc1cc2nc3ccc(=[N+](C)C)cc-3sc2cc1N`, the Potency result in assay [16], in [2], in [19], in assay [14], in assay [4] and in assay [6] was “inactive” in each case. Also, the Potency result in assay [11] was “inactive”. Besides, in assay [20], the Potency was 10.6 µM (active). The compound was classed as inactive in assay [15], in [7], in assay [8], in assay [9] and in [18].
